According to PubChem BioAssay AID602393 (Broad Institute, 2012):
The whole screen tested about 350,000 compounds, of which about 7,000 (2%) were called active. This is one part of a sample in which actives are shown more often than they occur. A number with no mark means an inactive call. No stated cut-off is given here; in the data, active means activation above about 40%; inconclusive means no clear call, values can overlap the other calls; inactive means below that.

Assay: raisers of Bmi1 knock-in reporter signal – mouse ES cells, Bmi1 luciferase knock-in, single point, esBAF inhibitor project, primary screen (AID 602393);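 further: 0% = median of the plate's neutral control wells and 100% = double that signal; a rise in the Bmi1 reporter signal indicates esBAF inhibition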
Conditions: 24 h, at 12.5 µM, stronger effect = higher value, 100% = twice the neutral-well signal

Structure (SMILES) | reporter increase
O=C(c1noc2c1CCCC2)N1CCc2ccccc2C1 | 63.6% (active)
CCOc1ccc2cc(C#N)c(SCC(=O)OC)nc2c1 | 66.4% (active)
C[C@H](CO)N1C[C@H](C)[C@@H](CN(C)S(=O)(=O)c2ccc(F)cc2)OCCCC[C@H](C)Oc2ccc(NC(=O)CCCN(C)C)cc2C1=O | -3.29%
CO[C@H]1CN(C)C(=O)c2cc(NS(C)(=O)=O)ccc2OC[C@@H](C)N(C)C[C@@H]1C | 0.827%
COc1ccc(CNC(=O)C[C@H]2CC[C@H](NC(=O)Nc3ccc4c(c3)OCO4)[C@H](CO)O2)cc1 | -2.93%
COc1ccc(C=C(C#N)C#N)c(CSc2ccccn2)c1 | -8.92%
O=C(Nc1ccc(Cl)cc1)c1csc([C@H]2C[C@H](O)[C@@H](CO)O2)n1 | 67.4% (active)
Cc1ccc(S(=O)(=O)NCC[C@@H]2CC[C@H](NC(=O)c3ccccn3)[C@H](CO)O2)cc1 | 1.61%
O=C(CCNC(=O)c1ccccc1Cl)NCc1ccco1 | -4.58%
CCOC(=O)Cc1csc(NC(=O)Nc2ccccc2)n1 | 47.4% (active)
Cc1ccc(/C=N/NC(=O)Cn2nc(C)c(Br)c2C)o1 | -0.989%
COc1ccc2nc(N3CCN(C(=O)c4ccc([N+](=O)[O-])o4)CC3)sc2c1 | -6.63%
O=C(Nc1ccon1)c1sc2ccccc2c1Cl | 48.7% (active)
CCOC(=O)C1(Cc2ccccc2C)CCCN(C(=O)CCc2c(C)noc2C)C1 (stereo unspecified) | 4.36%
CC(C)NC(=O)Nc1ccc2c(c1)C(=O)N([C@@H](C)CO)C[C@@H](C)[C@@H](CN(C)S(=O)(=O)c1ccc(F)cc1)OCCCC[C@H](C)O2 | -2.87%
COc1cccc(NC(=O)CC2C(=O)NCCN2C(=S)Nc2ccc(F)cc2)c1 (stereo unspecified) | 3.78%
Cc1noc(C)c1-c1ccc(C(=O)NCc2ccncc2)c2occc12 | 8.81%
CO[C@H]1CN(C)C(=O)c2cc(NC(=O)Nc3ccccc3)ccc2OC[C@@H](C)N(C(=O)Nc2c(C)noc2C)C[C@@H]1C | 3.56%
Cc1ccc(-c2csc(NC(=O)Cc3cccs3)n2)cc1C | 48.9% (active)
Fc1ccc2cnc(-c3ccccc3)cc2c1 | 58.8% (active)
CCOC(=O)c1c(N)nn(C(=O)c2ccccc2)c1-c1ccccc1 | -1.4%

Structure (SMILES) | reporter increase
O=C(COC(=O)c1cccc(Cl)c1Cl)NC1CCCCCC1 | -2.51%
O=C(Nc1ccccc1)N1CCN(C2c3ccccc3-c3ccccc32)CC1 | 4.83%
CC(C)(C)NC(=O)c1cc(NC(=O)c2ccco2)cc(NC(=O)c2ccco2)c1 | -7.07%
C1=C(CCNc2ncnc3c2cnn3-c2ccccc2)CCCC1 | 69.7% (active)
C[C@H](CO)N1C[C@H](C)[C@@H](CN(C)Cc2ccccc2C(F)(F)F)OCc2cn(nn2)CCCC1=O | -1.8%
Cc1ccc(S(=O)(=O)Nc2ccc3c(c2)C(=O)N([C@@H](C)CO)C[C@H](C)[C@@H](CN(C)C(=O)Cc2ccccc2)OCCCC[C@H](C)O3)cc1 | 0.836%
CCCn1c(C)cc(/C=C(\C#N)C(=O)OCC(=O)N(C)c2c(N)n(Cc3ccccc3)c(=O)[nH]c2=O)c1C | 9.72%
COc1ccc(OCc2ccc(-c3nc4ccccc4c(=O)n3N)o2)cc1 | 54.8% (active)
O=C(NC(=S)NC1CCCCC1)c1ccc(Cl)cc1 | 92.1% (active)
COCc1cccc(-c2csc(C(O)c3ccc(F)cc3)n2)c1 (stereo unspecified) | 49.8% (active)
COC(=O)c1cc(OC)c(OC)cc1NC(=O)CSc1ccc(C)cc1 | -15.9%
Nc1ccc(N=Nc2ccccc2Cl)c(N)n1 | 76% (active)
O=S(=O)(NCCOc1cccc2cccnc12)c1ccc(F)cc1 | 11.1%
CN1C(=O)c2cc(NC(=O)c3ccc(Cl)cc3)ccc2OC[C@@H]2O[C@@H](CC(=O)O)CC[C@H]21 | 5.97%
O=C(C1CCC1)N1CCCCN2[C@H](CO)[C@H](c3ccc(-c4cccc(F)c4)cc3)[C@H]2C1 | -5.73%
CCCNC(=O)N1C[C@@H](O)COC[C@H]2O[C@H](CC(=O)N3CCC(Cc4ccccc4)CC3)CC[C@@H]21 | 8.61%
COCC(=O)Nc1ccc2c(c1)C(=O)N(C)C[C@@H](OC)[C@H](C)CN(C(=O)c1ccccn1)[C@@H](C)CO2 | 4.23%
C(=N/N1CCN(c2ccccc2)CC1)/c1cccs1 | 45.3% (active)
COc1cccc(C(=O)OCC(=O)c2[nH]c(C)c(C(C)=O)c2C)c1 | 8.69%
COCCCNC(=O)c1ccc(-c2c(C)noc2C)c2ccoc12 | 78.5% (active)
COc1cccc(N(CC(=O)Nc2cccc(F)c2)S(C)(=O)=O)c1 | -2.9%

Structure (SMILES) | reporter increase
O=C(Nc1ccon1)c1nc[nH]c1C(=O)NCc1ccccc1 | -6.72%
Cc1cccnc1CC(C)NC(=O)c1cc(COc2cncc(Cl)c2)on1 (stereo unspecified) | 9.52%
C[C@H](CO)N1C[C@H](C)[C@H](CN(C)S(=O)(=O)c2cn(C)cn2)Oc2c(NC(=O)C3CCOCC3)cccc2C1=O | -1.13%
CNC[C@H]1OCCCC[C@H](C)Oc2ccc(NS(C)(=O)=O)cc2C(=O)N([C@@H](C)CO)C[C@H]1C | 3.58%
O=C(NCCOc1ccccc1)c1ccccc1F | -7.45%
Cc1nonc1C1CCCN1C(=O)c1cc(COc2cccc(C(F)(F)F)c2)on1 (stereo unspecified) | -1.7%
Cc1ccc(S(=O)(=O)N(C)C[C@@H]2Oc3c(NS(C)(=O)=O)cccc3C(=O)N([C@@H](C)CO)C[C@H]2C)cc1 | -2.2%
CCn1nccc1C(=O)Nc1ccc(S(=O)(=O)NC23CC4CC(CC(C4)C2)C3)cc1 | 14.5%
O=C(NCCc1ccc2c(c1)OCCO2)c1cc2ccccc2o1 | 24.4%
O=C1C(Cc2ccc(O)cc2)NC(=S)N1Cc1ccccc1 (stereo unspecified) | -6.04%
CC(C)N(C(=O)[C@H]1C[C@H](CC(=O)NCCC2=CCCCC2)C(=O)N2CCc3c([nH]c4cc(CCC(=O)N(C)C)ccc34)[C@]12C)C(C)C | 5.79%
Cc1cccc(S(=O)(=O)N2C[C@@H]3[C@H](c4ccccc42)[C@H](CO)N3CC2CCOCC2)c1 | 3.89%
COc1ccc(Nc2ncnc3sc(C)cc23)cc1 | 66.1% (active)
O=C(C[C@@H]1C[C@@H]2c3cc(NC(=O)C4CCOCC4)ccc3O[C@@H]2[C@@H](CO)O1)NC1CCCCC1 | 5.22%
CCCN(C)C[C@@H]1Oc2cc(-c3ccc(C)cc3)ccc2S(=O)(=O)N([C@@H](C)CO)C[C@H]1C | -1.82%
C[C@H](CO)N1C[C@H](C)[C@@H](CN(C)Cc2ccccn2)Oc2ncc(-c3cccc(F)c3)cc2C1=O | 0.648%
O=C(C[C@H]1CC[C@H](NC(=O)c2ccncc2)[C@H](CO)O1)Nc1ccccc1 | 6.5%
O=C(NC(=S)Nc1ncccn1)c1ccccc1Br | 44.5% (active)
CCOc1cc(/C=C2\SC(N3CCCCC3)=NC2=O)ccc1O | 30.3%
C[C@H](CO)N1C[C@H](C)[C@H](CN(C)CC2CC2)OCCCC[C@H](C)Oc2ccc(NC(=O)c3ccncc3)cc2C1=O | -1.67%
C[C@H](CO)N1C[C@H](C)[C@H](CN(C)C(=O)NC2CCCCC2)OCCCC[C@H](C)Oc2ccc(NC(=O)Nc3ccc4c(c3)OCO4)cc2C1=O | 55.8% (active)

Structure (SMILES) | reporter increase
COc1ccc(NC(=O)N(C)C[C@@H]2Oc3c(NC(=O)C4CCOCC4)cccc3C(=O)N([C@H](C)CO)C[C@@H]2C)cc1 | 1.63%
Cc1ccc(C)c(N2CCN(C(=O)CCc3nc4ccccc4[nH]3)CC2)c1 | 10.7%
COCCNC(=O)C[C@@H]1C[C@@H]2c3cc(NC(=O)Nc4ccc(C(F)(F)F)cc4)ccc3O[C@@H]2[C@@H](CO)O1 | -4.42%
COc1cccc(S(=O)(=O)N[C@@H]2CC[C@H](CCNC(=O)Cc3ccncc3)O[C@@H]2CO)c1 | 3.37%
COc1ccc(CNC(=O)C[C@H]2CC[C@@H]3[C@H](COc4ccc(NC(=O)C5CC5)cc4C(=O)N3C)O2)cc1 | -1.53%
CC(C)(C)C1CCc2c(sc3nc(SCC(N)=O)nc(N)c23)C1 (stereo unspecified) | -0.656%
O=C(C1CCC1)N1C[C@@H]2[C@H](c3ccccc31)[C@H](CO)N2C(=O)c1ccccc1 | -1.2%
CN1C[C@H]2[C@@H](c3ccccc31)[C@@H](CO)N2C(=O)Nc1ccccc1 | 3.76%
COc1ccccc1S(=O)(=O)Nc1ccc2c(c1)C(=O)N(C)C[C@H](OC)[C@H](C)CN[C@H](C)CO2 | -6.13%
CN(C)c1ccc(CNC23CN4CN(CN(C4)C2)C3)cc1 | 2.1%
FC(F)(F)Oc1ccc(NC(=S)NCc2ccccc2)cc1 | -1.5%
Cc1nn(C(=O)c2ccoc2C)c(N)c1-c1ccccc1 | 78.5% (active)
CCC(CC)c1nnc(NC(=O)C2CCN(C(=O)c3ccco3)CC2)s1 | 3.96%
CC(NC(=O)COc1cccnc1[N+](=O)[O-])c1ccc(Cl)cc1Cl (stereo unspecified) | 0.51%
COc1ccc(CN2C[C@@H](C)[C@H](OC)CN(C)C(=O)c3cc(NC(C)=O)ccc3OC[C@@H]2C)cc1 | 1.02%
C[C@@H]1CN([C@@H](C)CO)S(=O)(=O)c2ccc(C#C[C@@H](C)O)cc2O[C@@H]1CN(C)C(=O)Cc1ccccn1 | 1.02%
O=C(NCc1ccccn1)Nc1ccc(Cl)cc1 | 21.5%
Cn1c(=O)n(C)c2cc(C(=O)Nc3ccc(Br)cc3)ccc21 | 6.69%
